Results: PubChem BioAssay (NCATS)
Where “and” joins values, the source holds several entries; their conditions need not be identical. Identical values can stand only once. Results filed as inconclusive are left out. Calls of active or inactive are those of the source. Calls come from the whole dose curve; as a rule, active = well fitted curve in the direction sought with a large enough effect; inconclusive = small, poorly fitted or top-dose-only effect, or another doubt; inactive = no such curve, though single readings can be large; an effect the other way counts as inactive or inconclusive.

Experiments:
[1] = qHTS Assay for Identifying Gametocytocidal Compounds (AID 743244);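 note: % is set by controls: 0 for no effect and ±100 for the full control effect; actives lower the fluorescent signal which means gametocytes are killed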; details: P. falciparum 3D7 stage III-V gametocytes, alamarBlue, 72 h; max response: hits give low values
Outline: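 Compounds are pinned into medium, gametocytes (stage III–V, 3D7, 20,000 cells/well) added, and plates held 72 h at 37 °C in 5% CO2. AlamarBlue follows for 24 h before fluorescence reading.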

[2] = qHTS assay for measurement of the activity of small molecule inhibitors on Zika virus induced Caspase-3 activity in human iPSC derived neural progenitor cells (hNPCs) (AID 1224857); note: % of control where 0% means no effect; nearly all actives have a fitted effect of over 65% in size
Outline: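 Pretreat hNPCs with compound 1 h; infect ZIKV 2 FFU/cell; 6 h 37 C, 5% CO2; Caspase-Glo 3/7, 30 min RT; luminescence; normalize to no-virus and virus-only wells.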

[3] = qHTS assay for measurement of the activity of small molecule inhibitors on Zika virus induced Caspase-3 activity in human astrocytoma cells (AID 1224859);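 note: plate controls were ZIKV-infected untreated cells for no effect and uninfected cells for full effect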
Outline: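 Human SNB-19 astrocytoma cells in RPMI 1640 with 10% FBS receive compound one hour ahead of Zika virus at 2 FFU/cell. After 6 h infection, caspase-3/7 activity is detected by Caspase-Glo luminescence.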

[4] = qHTS assay to identify small molecule inhibitors of chordoma cells - UCH-2 (AID 1259356); note: series mostly up to about 46 µM; % is set by controls: 0 for no effect and ±100 for the full control effect

Cc1c(C(C)C)c(=O)n(-c2ccccc2)n1C
inactive: max response [1] 39.2% | outcome [2] | outcome [3] | Potency [4]

CCn1cc(C(=O)O)c(=O)c2cnc(N3CCCC3)nc21
inactive: max response [1] -1.94% | activity change, negative = inhibition [2] -4.24% [at 9.06 µM] | activity change, negative = inhibition [3] 4.3% [at 9.06 µM] | Potency [4]

COc1ccc(OC)c(C(O)CNC(=O)CN)c1 (stereo not drawn)
inactive: max response [1] -3.82% | outcome [2] | outcome [3] | Potency [4]

CCCC(=O)O[C@]1(C(=O)CO)CC[C@H]2[C@@H]3CCC4=CC(=O)CC[C@]4(C)[C@H]3[C@@H](O)C[C@@]21C
inactive: max response [1] 1.99% | outcome [2] | outcome [3] | Potency [4]

C[C@@H]1C[C@H]2[C@@H]3C[C@H](F)C4=CC(=O)C(Cl)=C[C@]4(C)[C@@]3(F)[C@@H](O)C[C@]2(C)[C@@]1(O)C(=O)CO
inactive: max response [1] 5.34% | outcome [2] | outcome [3] | Potency [4]

CC1(C)O[C@@H]2[C@@H](CO[C@@]3(COS(N)(=O)=O)OC(C)(C)O[C@@H]23)O1
inactive: max response [1] 4.37% | outcome [2] | outcome [3] | Potency [4]

OC[C@@H](O)[C@@H](O[C@@H]1O[C@H](CO)[C@H](O)[C@H](O)[C@H]1O)[C@H](O)[C@@H](O)CO
inactive: max response [1] 9.4% | outcome [2] | outcome [3] | Potency [4]

CN(C)CCCOc1nn(Cc2ccccc2)c2ccccc12
inactive: max response [1] 10.4% | outcome [2] | outcome [3] | Potency [4]

CC(=O)Nc1c(I)cc(I)c(C(=O)O)c1I
inactive: max response [1] 44.8% | outcome [2] | outcome [3] | Potency [4]

O=S1(=O)c2cccc3cccc(c23)N1CCCN1CCN(c2ccc(F)cc2)CC1
inactive: max response [1] 13.8% | outcome [2] | outcome [3] | Potency [4]

CC(=O)OCC(=O)[C@@]1(O)CC[C@H]2[C@@H]3CCC4=CC(=O)C=C[C@]4(C)[C@H]3[C@@H](O)C[C@@]21C
inactive: max response [1] -0.763% | outcome [2] | outcome [3] | Potency [4]

Cc1c(C(N)=O)cc([N+](=O)[O-])cc1[N+](=O)[O-]
inactive: max response [1] -0.173% | outcome [2] | outcome [3] | Potency [4]

CC1(C)O[C@@H]2C[C@H]3[C@@H]4C[C@H](F)C5=CC(=O)CC[C@]5(C)[C@H]4[C@@H](O)C[C@]3(C)[C@]2(C(=O)CO)O1
inactive: max response [1] 1.24% | outcome [2] | outcome [3] | Potency [4]

CN(C)CCOc1ccccc1Cc1ccccc1
inactive: max response [1] -21.1% | outcome [2] | outcome [3] | Potency [4]

O=C1OC2(c3ccc(O)cc3Oc3cc(O)ccc32)c2ccccc21
inactive: max response [1] -13.2% and 24.2% | outcome [2] | outcome [3] | Potency [4]

CCCSS/C(CCO)=C(\C)N(C=O)Cc1cnc(C)nc1N
inactive: max response [1] 2.02% | outcome [2] | outcome [3] | Potency [4]

CC(=O)N(O)CCCCCNC(=O)CCC(=O)N(O)CCCCCNC(=O)CCC(=O)N(O)CCCCCN
inactive: max response [1] 17.5% | outcome [2] | outcome [3] | Potency [4]
